± gives the standard deviation.
Experiments:
Conditions in all cases: modulator concentration 10 µM
[1] = test system: RAW-Dual (murine macrophage reporter line); experiment: NF-kB reporter (SEAP) activity fold change vs agonist alone; higher = enhanced NF-kB activity
Method in brief: (§1)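 Compound reached 10 μM final in each well by pin transfer, onto RAW-Dual murine macrophage reporter cells seeded at 50 000 per well in 384-well plates. After 1 hour at 37 °C, the cells were stimulated overnight with a PRR agonist. SEAP in the supernatant was read with QUANTI-Blue at 620 nm absorbance for NF-κB, and Lucia luciferase was read with QUANTI-Luc luminescence for IRF. Each signal was turned into fold change against the mean agonist-only control on the same plate, and two replicate plates were averaged with propagated errors.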

[2] = test system: RAW-Dual (murine macrophage reporter line); experiment: IRF reporter (Lucia luciferase) activity fold change vs agonist alone; higher = enhanced IRF activity
Method in brief: as §1

[3] = test system: RAW-Dual (murine macrophage reporter line); experiment: viability score (confluency relative to resting cells, overnight) (fraction); higher = more viable, active = viable (0.7 or more)
Method in brief: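 A compound met the cutoff when both of two confluency masks exceeded 70% of resting cells. Those masks were made with IncuCyte software from IncuCyte images of RAW-Dual macrophages treated overnight at 10 μM final. This is the basis of the viability score, which is confluency relative to resting cells.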

[4] = agonist: CpG ODN 1826 0.5 ug/mL

Structure (SMILES)	NF-kB reporter [1, 4]	NF-kB reporter ([1]; agonist: LPS 0.1 ug/mL)	NF-kB reporter ([1]; agonist: MPLA […])	IRF reporter ([2]; agonist: 3'3'-cGAMP 10 ug/mL)	IRF reporter ([2]; agonist: LPS 0.1 ug/mL)	IRF reporter ([2]; agonist: MPLA […])	viability score [3]
COc1ccccc1-c1noc(C2CN(S(=O)(=O)N(C)C)C2)n1	0.972 ± 0.051	0.982 ± 0.083	1.29 ± 0.09	1.02 ± 0.047	1.27 ± 0.26	1.54 ± 0.51	0.993 (active)
Cc1cc(NC(=O)c2ccoc2COc2ccccc2)no1	1.17 ± 0.063	1.08 ± 0.093	1.32 ± 0.071	1.21 ± 0.061	1.21 ± 0.23	1.46 ± 0.38	0.962 (active)
CCN(CC)CCNC(=O)c1ccc(N)cc1.Cl	0.962 ± 0.14	0.935 ± 0.4	0.887 ± 0.052	0.952 ± 0.029	1.29 ± 0.3	1.29 ± 0.097	0.993 (active)
CN1CCN(C2=C(Cl)C(=O)N(c3ccc(Cl)c(Cl)c3)C2=O)CC1	0.902 ± 0.11	1.01 ± 0.091	0.759 ± 0.045	0.524 ± 0.016	1.54 ± 0.28	1.24 ± 0.21	1.01 (active)
CC(C)(C)C1CCc2c(sc(NC(=O)c3ccc(Cl)cc3)c2C(N)=O)C1 (stereo not drawn)	1.02 ± 0.086	1.05 ± 0.093	0.91 ± 0.081	0.961 ± 0.043	1.55 ± 0.23	1.16 ± 0.089	1.01 (active)
CN(C)CCN(Cc1ccccc1)c1ccccn1.Cl	0.731 ± 0.19	0.911 ± 0.052	0.927 ± 0.064	0.811 ± 0.074	0.954 ± 0.22	0.854 ± 0.081	1.01 (active)
COC(=O)[C@]12CCC(C)(C)C[C@H]1[C@H]1C(=O)C=C3[C@@]4(C)C=C(C#N)C(=O)C(C)(C)[C@@H]4CC[C@@]3(C)[C@]1(C)CC2	0.0752 ± 0.0037	0.294 ± 0.025	0.937 ± 0.086	0.0972 ± 0.012	0.571 ± 0.071	0.585 ± 0.14	0.246 (inactive)
CNC(=O)c1cccc(-c2noc(C3CN(C(=O)NC4CCCCC4)C3)n2)c1	1.06 ± 0.053	1.11 ± 0.11	1.03 ± 0.091	1.06 ± 0.065	1.21 ± 0.1	1.17 ± 0.13	1 (active)
CC(=O)N=C1NC(=O)C(=Cc2ccc(C)o2)S1	0.92 ± 0.088	0.847 ± 0.067	0.965 ± 0.026	0.817 ± 0.065	0.895 ± 0.082	0.823 ± 0.083	0.995 (active)
Nc1c2c(nc3ccccc13)CCCC2 [Prestw-329]	0.919 ± 0.075	0.967 ± 0.084	1.24 ± 0.11	1 ± 0.057	1.55 ± 0.12	1.66 ± 0.14	1 (active)
O=C1c2ccccc2C(=O)C1c1ccncc1	0.885 ± 0.066	1.03 ± 0.059	0.944 ± 0.029	0.757 ± 0.046	0.924 ± 0.1	0.799 ± 0.068	0.994 (active)
COc1ccc(C2N3CC4(C)CN2CC(C)(C3)C4O)cc1 (stereo not drawn)	0.816 ± 0.067	0.949 ± 0.046	0.966 ± 0.1	0.995 ± 0.055	1.49 ± 0.086	1.66 ± 0.15	1.01 (active)
CC(=O)Oc1c(C)cc2sc3ccccc3c(=O)c2c1C	1.06 ± 0.18	0.87 ± 0.077	0.927 ± 0.095	0.846 ± 0.032	1.25 ± 0.12	1.2 ± 0.12	0.998 (active)
COc1ccc(C(=O)N2CC(n3cc(CN4CCCC4=O)nn3)C2)cc1F	1.19 ± 0.1	1.01 ± 0.077	1 ± 0.045	1.05 ± 0.088	1.01 ± 0.067	0.952 ± 0.14	0.999 (active)

— the supplement of paper PMC10646978
